Here are results for 9 compounds from PubChem BioAssay (NCI).

The nature of experiment [1]: NCI Yeast Anticancer Drug Screen. Data for the rad50 strain (AID 155).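 Further: 0% = growth of vehicle-only cultures of the same strain.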 Particulars: S. cerevisiae rad50 strain growth inhibition, active compounds read high. The method, boiled down:
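Relative growth inhibition (compound vs vehicle) was measured in yeast with a defined repair-gene alteration.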

The nature of experiment [2]: NCI Yeast Anticancer Drug Screen. Data for the mec2-1 strain (AID 157). Particulars: S. cerevisiae mec2-1 strain, active compounds read high. The method, boiled down:
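Cells of the genetically defined mec2-1 yeast strain are incubated with test compound. Inhibition of growth is calculated against vehicle-treated controls.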

Experiment [3] can be described thus: NCI Yeast Anticancer Drug Screen. Data for the sgs1 mgt1 strain (AID 161).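 Further: 0% = growth of cultures given vehicle only.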 Particulars: S. cerevisiae sgs1 mgt1 strain, active compounds read high. The method, boiled down:
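Inhibition of yeast growth, normalised to vehicle-treated controls, is reported for a strain bearing genetic alterations in DNA damage repair.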

Experiment [4] is described as follows: NCI Yeast Anticancer Drug Screen. Data for the cln2 rad14 strain (AID 165).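 Further: 0% = growth equal to vehicle treated cultures.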 Particulars: S. cerevisiae cln2 rad14 strain, active compounds read high. The method, boiled down: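 The screen exposed genetically defined yeast (cln2 rad14) to test compounds and scored growth inhibition relative to vehicle-treated controls.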
A short description of experiment [5]: NCI Yeast Anticancer Drug Screen. Data for the bub3 strain (AID 167). Particulars: S. cerevisiae bub3 mutant strain, active compounds read high. The essentials:
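Screening used yeast with an engineered genetic alteration affecting cell cycle control. Compound-exposed cultures were compared with vehicle cultures, and reduced growth was taken as inhibition.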

Experiment [6] in a line: NCI Yeast Anticancer Drug Screen. Data for the mlh1 rad18 strain (AID 175). Particulars: S. cerevisiae mlh1 rad18 strain growth inhibition, active compounds read high. The method, boiled down: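 Compound-treated yeast growth, normalised to vehicle controls. Strain bears defined DNA repair mutations.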
Setting [7] is: at 5.0 µM (retest, dose inferred, filed as 0.5).
The mark [8] stands for this setting: at 50.0 µM (retest, dose inferred, filed as 5.0).

The structures appear in SMILES notation. Compounds without any hit were thinned out: in the full panel of roughly 79,000, 15% have a hit. Values without a mark were called inactive. Activity calls are given as the source filed them. No stated cut-off is given here; in the data, active means growth inhibition above about 70%; inactive means the rest.

As for `CN(/N=C\c1ccc(Cl)cc1)C(c1ccc(Cl)cc1)N(C)/N=C/c1ccc(Cl)cc1` (configuration not stated), the growth inhibition in experiment [1] (setting [7]) was -1%; in experiment [1] (setting [8]), 70% (active); in experiment [1] (at 50.0 µM), 29%; in experiment [2] (setting [7]), 2%; in experiment [2] (setting [8]) it was 84% (active); in experiment [2] (at 50.0 µM) it was 9.5%. Further, the growth inhibition was -3% in experiment [3] (setting [7]); 94% (active) in experiment [3] (setting [8]); 80.2% (active) in experiment [3] (at 50.0 µM); 3% in experiment [4] (setting [7]); 67% in experiment [4] (setting [8]); 45.5% in experiment [4] (at 50.0 µM). In addition, the growth inhibition was -2% in experiment [5] (setting [7]); 66% in experiment [5] (setting [8]); 16.6% in experiment [5] (at 50.0 µM); -3% in experiment [6] (setting [7]); 85% (active) in experiment [6] (setting [8]); 30.2% in experiment [6] (at 50.0 µM).

`N=C(N)c1ccc(OCCCCOc2ccc(N)cc2Cl)cc1`: the growth inhibition in experiment [1] (setting [7]) is -36%; in experiment [1] (setting [8]), 89% (active); in experiment [1] (at 50.0 µM), 54.5%; in experiment [2] (setting [7]), -2%; in experiment [2] (setting [8]), 79% (active); in experiment [2] (at 50.0 µM), 7.85%. Moreover, the growth inhibition in experiment [3] (setting [7]) is 3%; in experiment [3] (setting [8]) it was 98% (active); in experiment [3] (at 50.0 µM), 44.4%; in experiment [4] (setting [7]), -2%; in experiment [4] (setting [8]) it was 38%; in experiment [4] (at 50.0 µM), -16.9%. The growth inhibition is 0% in experiment [5] (setting [7]); 97% (active) in experiment [5] (setting [8]); 0.65% in experiment [5] (at 50.0 µM); 17% in experiment [6] (setting [7]); 98% (active) in experiment [6] (setting [8]); 58.6% in experiment [6] (at 50.0 µM).

For the compound `Fc1cccc(CSc2ncnc3c2ncn3C2CCCS2)c1` (configuration not stated), the growth inhibition in experiment [1] (setting [7]) is 4%; in experiment [1] (setting [8]), 70% (active); in experiment [1] (at 50.0 µM) it was 84.9% (active); in experiment [2] (setting [7]) it was 1%; in experiment [2] (setting [8]), 87% (active); in experiment [2] (at 50.0 µM), 90% (active). Besides, the growth inhibition in experiment [3] (setting [7]) is 6%; in experiment [3] (setting [8]) it was 92% (active); in experiment [3] (at 50.0 µM) it was 93.3% (active); in experiment [4] (setting [7]), 26%; in experiment [4] (setting [8]) it was 87% (active); in experiment [4] (at 50.0 µM) it was 82% (active). In addition, the growth inhibition in experiment [5] (setting [7]) was 1%; in experiment [5] (setting [8]), 82% (active); in experiment [5] (at 50.0 µM), 90% (active); in experiment [6] (setting [7]), 3%; in experiment [6] (setting [8]) it was 88% (active); in experiment [6] (at 50.0 µM), 92.5% (active).

For the compound `N#CC(C(=O)CCc1nc2ccccc2[nH]1)c1c(Cl)cccc1Cl` (configuration not stated), the growth inhibition in experiment [1] (setting [7]) is -14%; in experiment [1] (setting [8]) it was 19%; in experiment [1] (at 50.0 µM), -21.2%; in experiment [2] (setting [7]) it was 4%; in experiment [2] (setting [8]), 12%; in experiment [2] (at 50.0 µM) it was 8.05%. Also, the growth inhibition is 7% in experiment [3] (setting [7]); 2% in experiment [3] (setting [8]); 19.6% in experiment [3] (at 50.0 µM); -5% in experiment [4] (setting [7]); 3% in experiment [4] (setting [8]); -30.1% in experiment [4] (at 50.0 µM). Also, the growth inhibition in experiment [5] (setting [7]) was -2%; in experiment [5] (setting [8]), 6%; in experiment [5] (at 50.0 µM), 6.75%; in experiment [6] (setting [7]), -1%; in experiment [6] (setting [8]), 0%; in experiment [6] (at 50.0 µM), 16.1%.

As to `CC(=O)NCCN(C)C`, the growth inhibition in experiment [1] (setting [7]) is 2%; in experiment [1] (setting [8]), -1%; in experiment [1] (at 50.0 µM), 93.5% (active); in experiment [2] (setting [7]), 2%; in experiment [2] (setting [8]), -4%; in experiment [2] (at 50.0 µM) it was 97% (active). For the same compound, the growth inhibition is 6% in experiment [3] (setting [7]); -1% in experiment [3] (setting [8]); 84.1% (active) in experiment [3] (at 50.0 µM); -2% in experiment [4] (setting [7]); -3% in experiment [4] (setting [8]); 85.7% (active) in experiment [4] (at 50.0 µM). Moreover, the growth inhibition in experiment [5] (setting [7]) is -3%; in experiment [5] (setting [8]) it was 0%; in experiment [5] (at 50.0 µM), 92.5% (active); in experiment [6] (setting [7]), 4%; in experiment [6] (setting [8]), 4%; in experiment [6] (at 50.0 µM), 88.8% (active).

For the compound `C1CCC(CC2CCC(NC3=NCCO3)CC2)CC1` (configuration not stated), the growth inhibition was -23% in experiment [1] (setting [7]); 97% (active) in experiment [1] (setting [8]); 88.6% (active) in experiment [1] (at 50.0 µM); -12% in experiment [2] (setting [7]); 96% (active) in experiment [2] (setting [8]); 87.5% (active) in experiment [2] (at 50.0 µM). The growth inhibition is -22% in experiment [3] (setting [7]); 99% (active) in experiment [3] (setting [8]); 87.2% (active) in experiment [3] (at 50.0 µM); -8% in experiment [4] (setting [7]); 91% (active) in experiment [4] (setting [8]); 88.2% (active) in experiment [4] (at 50.0 µM). Besides, the growth inhibition was -35% in experiment [5] (setting [7]); 98% (active) in experiment [5] (setting [8]); 91.2% (active) in experiment [5] (at 50.0 µM); -9% in experiment [6] (setting [7]); 99% (active) in experiment [6] (setting [8]); 84.3% (active) in experiment [6] (at 50.0 µM).

In the case of `CC(NCCO)c1ccc2ccccc2c1` (configuration not stated), the growth inhibition is 0% in experiment [1] (setting [7]); 8% in experiment [1] (setting [8]); 2.15% in experiment [1] (at 50.0 µM); 3% in experiment [2] (setting [7]); -4% in experiment [2] (setting [8]); -13.2% in experiment [2] (at 50.0 µM). The growth inhibition in experiment [3] (setting [7]) was -10%; in experiment [3] (setting [8]), -6%; in experiment [3] (at 50.0 µM), 2.3%; in experiment [4] (setting [7]), 3%; in experiment [4] (setting [8]) it was -3%; in experiment [4] (at 50.0 µM) it was 30.7%. Further, the growth inhibition is 3% in experiment [5] (setting [7]); -1% in experiment [5] (setting [8]); -14.9% in experiment [5] (at 50.0 µM); -1% in experiment [6] (setting [7]); 8% in experiment [6] (setting [8]); -3.8% in experiment [6] (at 50.0 µM).

On to `CCOC(=O)c1[nH]c(Br)c(-c2ccc(OC)c(OC)c2)c1Br`, for which the growth inhibition is 1% in experiment [1] (setting [7]); 98% (active) in experiment [1] (setting [8]); 92.1% (active) in experiment [1] (at 50.0 µM); -8% in experiment [2] (setting [7]); 97% (active) in experiment [2] (setting [8]); 63.5% in experiment [2] (at 50.0 µM). In addition, the growth inhibition in experiment [3] (setting [7]) was 1%; in experiment [3] (setting [8]), 98% (active); in experiment [3] (at 50.0 µM) it was 97.2% (active); in experiment [4] (setting [7]) it was 26%; in experiment [4] (setting [8]), 99% (active); in experiment [4] (at 50.0 µM), 88.8% (active). Also, the growth inhibition in experiment [5] (setting [7]) was -2%; in experiment [5] (setting [8]), 99% (active); in experiment [5] (at 50.0 µM), 88% (active); in experiment [6] (setting [7]), 8%; in experiment [6] (setting [8]), 97% (active); in experiment [6] (at 50.0 µM), 94.2% (active).

With `CC1(C)COC(C)(C(=O)O)OC1`, the growth inhibition in experiment [1] (setting [7]) is 2%; in experiment [1] (setting [8]) it was -5%; in experiment [1] (at 50.0 µM) it was 51.6%; in experiment [2] (setting [7]) it was -2%; in experiment [2] (setting [8]), -1%; in experiment [2] (at 50.0 µM), -3.35%. For the same compound, the growth inhibition was 4% in experiment [3] (setting [7]); 2% in experiment [3] (setting [8]); -5.8% in experiment [3] (at 50.0 µM); 0% in experiment [4] (setting [7]); -6% in experiment [4] (setting [8]); -50.7% in experiment [4] (at 50.0 µM). For the same compound, the growth inhibition is -4% in experiment [5] (setting [7]); 0% in experiment [5] (setting [8]); -1.8% in experiment [5] (at 50.0 µM); 6% in experiment [6] (setting [7]); -1% in experiment [6] (setting [8]); -8% in experiment [6] (at 50.0 µM).
